Shown are actives, neighbours in structure and some others; about 1.3% of the full set was active somewhere.
Akt phos inh: HTS Assay for Inhibitors of Akt Phophorylation: Primary Screen | Neuro2A IGF-stimulated pAkt S473 HTRF, 20 min; active compounds read low | activity change, % for hits at 50 µM | 0.32% of 360,000 active; in the data active = activity change below about -80%; inconclusive = mostly about -51% to -80%
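Neuro2A cells (4,500/well, DMEM with 0.5% FBS) were treated with compound at a single 50 µM final concentration, stimulated with 6 nM IGF for 20 min at 37 °C, and lysed. Phospho-Akt Ser473 was read by HTRF as 665/615 ratio ×10^4.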
CCT chaperon mod: High-Throughput Screening for Modulators of Cytosolic Chaperonin Activity. activity change, % (test concentration not listed), hits read low. 0.3% of 360,000 active. purified chaperonin ATPase assay, HTRF ADP detection, 30 min; in the data active = activity change below about -30%
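TRiC (40 or 20 nM final, by batch activity) in 30 mM Tris pH 7.4, 100 mM KCl, 5 mM MgCl2, 1 mM DTT was treated with compound at 76 uM single dose, then 10 uM ATP, 30 min at 37 °C. ADP was read by HTRF Transcreener.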
Six1-Eya2 inh: qHTS Assay for Inhibitors of the Six1/Eya2 Interaction; AlphaScreen GST-Six1/His-Eya2 binding, biochemical; active compounds read low; activity change, % (no concentration beside the values); 0.56% of 360,000 active; Homeobox protein SIX1 (Homo sapiens) + Protein phosphatase EYA2 (Homo sapiens), …
Target sequence (O00167 whole entry, looked up): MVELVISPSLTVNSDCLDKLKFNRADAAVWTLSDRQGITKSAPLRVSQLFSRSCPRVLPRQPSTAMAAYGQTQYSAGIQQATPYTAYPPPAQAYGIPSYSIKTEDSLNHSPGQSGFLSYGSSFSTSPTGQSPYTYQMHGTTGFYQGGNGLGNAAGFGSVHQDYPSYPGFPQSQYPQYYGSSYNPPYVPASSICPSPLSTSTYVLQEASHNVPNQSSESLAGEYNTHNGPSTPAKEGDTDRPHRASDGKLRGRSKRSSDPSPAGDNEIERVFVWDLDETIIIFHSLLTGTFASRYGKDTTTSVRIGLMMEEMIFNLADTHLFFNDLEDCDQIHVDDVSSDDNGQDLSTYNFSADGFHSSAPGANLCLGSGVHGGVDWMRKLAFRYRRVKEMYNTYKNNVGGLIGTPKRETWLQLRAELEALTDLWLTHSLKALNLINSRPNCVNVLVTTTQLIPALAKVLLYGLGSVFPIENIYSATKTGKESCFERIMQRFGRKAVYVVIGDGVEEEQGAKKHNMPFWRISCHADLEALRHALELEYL
Target sequence (Q15475 whole entry, looked up): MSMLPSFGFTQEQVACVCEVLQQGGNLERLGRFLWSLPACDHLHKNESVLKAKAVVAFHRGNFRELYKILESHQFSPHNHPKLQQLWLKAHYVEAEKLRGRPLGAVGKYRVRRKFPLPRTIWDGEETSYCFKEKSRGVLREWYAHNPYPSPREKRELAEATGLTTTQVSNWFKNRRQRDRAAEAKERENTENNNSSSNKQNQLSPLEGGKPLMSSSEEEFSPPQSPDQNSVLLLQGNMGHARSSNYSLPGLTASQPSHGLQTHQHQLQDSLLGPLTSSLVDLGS
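AlphaScreen with GST-Six1 and His-Eya2 (5X mix: 250 nM and 500 nM), glutathione donor and nickel acceptor beads; buffer 50 mM Tris pH 8.0, 300 mM NaCl, 1 mM TCEP; 1 h at 37 C in the dark.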
CtBP-E1A blk: qHTS Assay for Inhibitors of the CtBP/E1A Interaction; CtBP / adenovirus E1A interaction (AlphaScreen); AlphaScreen GST-E1A/His-CtBP binding, 1536-well; active compounds read low; activity change, % (concentration not given with the values); 0.49% of 340,000 active
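Steps: dispense buffer (Tris pH 8.0, NaCl 300 mM, TCEP 1 mM, BSA, Tween 20); add 5X protein mix (GST-E1A, His-CtBP, 125 nM each); pin 23 nL compound; 2 h at 37 °C, dark; add 5X beads (50 ug/mL); 1 h; read.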
Active calls of the source: *. Rule as the data show it, unless noted: active = activity change below about -65%; inconclusive = mostly about -30% to -63%; inactive = weaker than that. % is scaled to controls: 0 for no effect and ±100 for the full control effect.

For S=c1[nH]nc(-c2cc(-c3ccccc3)n[nH]2)n1/N=C/c1c(Cl)cccc1Cl the results were Akt phos inh inactive, CCT chaperon mod -3, Six1-Eya2 inh -17 and CtBP-E1A blk -9.
Screening COc1cc2oc(=O)ccc2cc1-c1c(OC)ccc2ccc(=O)oc12 returned Akt phos inh inactive, CCT chaperon mod 0, Six1-Eya2 inh -1 and CtBP-E1A blk -1.
For O=C(NCc1ccccn1)c1ccc(OC2CCN(Cc3ccc(CO)o3)CC2)cc1 the results were Akt phos inh inactive, CCT chaperon mod -1, Six1-Eya2 inh 2 and CtBP-E1A blk 5.
`O=C(CSc1nnc2scc(-c3ccccc3)n12)NCc1ccc2c(c1)OCO2` gave Akt phos inh inactive, CCT chaperon mod -2, Six1-Eya2 inh -3 and CtBP-E1A blk -15.
Screening O=C(N/N=C/c1ccc(O)cc1O)/C(=C/c1ccccc1)CCO returned Akt phos inh inactive, CCT chaperon mod -35*, Six1-Eya2 inh -89* and CtBP-E1A blk -92*.
COC(=O)Cc1cc(=O)n(-c2nc3ccccc3[nH]2)[nH]1 was read as Akt phos inh inactive, CCT chaperon mod -1, Six1-Eya2 inh -92* and CtBP-E1A blk -86*.
`COc1ccc(-c2nnc(SCc3ccccn3)n2C)cc1` gave Akt phos inh -107%*, CCT chaperon mod -6, Six1-Eya2 inh 23 and CtBP-E1A blk 0.
For COc1cc2c(cc1OC)-c1cc(Nc3ccc(C)cc3)nc(=O)n1CC2 the results were Akt phos inh inactive, CCT chaperon mod 0 and Six1-Eya2 inh inconclusive.
COc1ccc(S(=O)(=O)N(C)[C@H]2C[C@H]3c4cc(Oc5ccccc5C)ccc4CCN3C(=O)[C@H]2[C@H](C)O)cc1 was read as Akt phos inh inactive, CCT chaperon mod 0, Six1-Eya2 inh -9 and CtBP-E1A blk -20.
Screening O=C(Nc1ccn(CCCN2CCC(N3CCOCC3)CC2)c(=O)n1)OCc1ccccc1 returned Akt phos inh inactive, CCT chaperon mod 0, Six1-Eya2 inh 5 and CtBP-E1A blk -9.
CC(NC(=O)COC(=O)CNC(=O)c1ccccc1Cl)C1CC2CCC1C2 (stereo not given) was read as Akt phos inh inactive, CCT chaperon mod -40*, Six1-Eya2 inh 19 and CtBP-E1A blk -2.
Screening COc1ccc(-c2nn3c(COc4ccccc4)nnc3s2)cc1OC returned Akt phos inh -117%*, CCT chaperon mod -1, Six1-Eya2 inh 3 and CtBP-E1A blk -3.
Screening CC(=O)C1CCC2C3CC=C4N(C)C(=O)CCC4(C)C3CCC12C (stereo not given) returned Akt phos inh inactive, CCT chaperon mod 0, Six1-Eya2 inh 8 and CtBP-E1A blk -4.
Screening CCC(C(=O)Nc1ccc(C(=O)Nc2ccccc2C(=O)O)cc1)c1ccccc1 (stereo not given) returned Akt phos inh inactive, CCT chaperon mod -3, Six1-Eya2 inh inconclusive and CtBP-E1A blk -81*.
For O=C(COC(=O)/C=C/c1ccccc1Cl)NCCc1ccc(Cl)cc1Cl the results were Akt phos inh inactive, CCT chaperon mod -39*, Six1-Eya2 inh 2 and CtBP-E1A blk 10.
`Cn1c2c(c(=O)n(C)c1=O)CN(Cc1ccccc1)CN2` gave Akt phos inh inactive, CCT chaperon mod 0, Six1-Eya2 inh 3 and CtBP-E1A blk 8.
Screening CCC(=O)N1CCN(c2ccccc2NC(=O)Cc2ccc(Cl)cc2)CC1 returned Akt phos inh inactive, CCT chaperon mod -6, Six1-Eya2 inh -5 and CtBP-E1A blk -26.
For OCCCNc1ncnc2c1ncn2[C@H]1CN(Cc2ccc(-c3ccccc3)cc2)C[C@@H](CO)O1 the results were CCT chaperon mod 0, Six1-Eya2 inh -4 and CtBP-E1A blk -28.
Screening COc1ccc(Nc2cc3n(c(=O)n2)CCc2cc(OC)c(OC)cc2-3)cc1 returned Akt phos inh inactive, CCT chaperon mod -4, Six1-Eya2 inh -79* and CtBP-E1A blk inconclusive.
For CN(CC(=O)Nc1ccc(F)cc1)C(=O)CSc1nccn1C the results were Akt phos inh inactive, CCT chaperon mod -3, Six1-Eya2 inh 3 and CtBP-E1A blk 0.
O=C(CNC(=O)C1COc2ccccc2O1)N/N=C\c1cccc(O)c1 (stereo not given) was read as Akt phos inh inactive, CCT chaperon mod 2, Six1-Eya2 inh 5 and CtBP-E1A blk 1.
For O=c1c2ccccc2oc2cc(-c3ccc4cc[nH]c4c3)ccc12 the results were Akt phos inh inactive, CCT chaperon mod -44*, Six1-Eya2 inh 5 and CtBP-E1A blk -13.
FC(F)(F)c1cccc(-c2ccn3ncnc3n2)c1 was read as Akt phos inh inactive, CCT chaperon mod -56*, Six1-Eya2 inh 2 and CtBP-E1A blk 17.
For COc1ccccc1-c1noc2c1C(=O)N(Cc1cn(C3CCCC3)nn1)CC2 the results were Akt phos inh inactive, CCT chaperon mod -38*, Six1-Eya2 inh 3 and CtBP-E1A blk 5.
Screening CCOc1ccc(NC(=O)CN(C)C(=O)CC(NC(=O)c2ccccc2)c2ccccc2)cc1OCC (stereo not given) returned Akt phos inh inactive, CCT chaperon mod -2, Six1-Eya2 inh -13 and CtBP-E1A blk -7.
`CCOc1ccccc1NS(=O)(=O)c1ccc(-c2cnc(C3CC3)o2)cc1` gave CCT chaperon mod -1 and Six1-Eya2 inh 0.
Screening C/C(=N\NC(=O)c1ccccc1-n1cccc1)c1ccccn1 returned Akt phos inh inactive, CCT chaperon mod -1, Six1-Eya2 inh -92* and CtBP-E1A blk inconclusive.
Screening O=C(Nc1nc(-c2ccncc2)cs1)c1ccco1 returned Akt phos inh inactive, CCT chaperon mod 0, Six1-Eya2 inh -23 and CtBP-E1A blk -5.
O=C1CC(c2ccccc2)n2nc(NC(=O)c3ccccc3)nc2N1 (stereo not given) was read as CCT chaperon mod -1, Six1-Eya2 inh -1 and CtBP-E1A blk 2.
NC(Cc1ccc(Cl)cc1)c1csc(Nc2ccc(C(=O)NCCCO)cn2)n1 (stereo not given) was read as Akt phos inh inactive, CCT chaperon mod -2, Six1-Eya2 inh inconclusive and CtBP-E1A blk inconclusive.
COc1ccccc1NC(=O)C1=C(C)NC2=C(C(=O)CC(c3ccc(OC)c(OC)c3)C2)C1c1coc2ccccc2c1=O (stereo not given) was read as Akt phos inh inactive, CCT chaperon mod -2, Six1-Eya2 inh -78* and CtBP-E1A blk -20.
For CCOC(=O)[C@]12CCCC=C1N(Cc1ccc(Cl)cc1Cl)C(=O)[C@H](CC(=O)NCC1CCCCC1)C2 the results were Akt phos inh inactive, CCT chaperon mod 1, Six1-Eya2 inh -2 and CtBP-E1A blk 2.
`COC(=O)C1=C(C)C(c2ccc(OC)cc2)NC(=O)N1` (stereo not given) gave Akt phos inh inactive, CCT chaperon mod -6 and Six1-Eya2 inh 11.
CNC(=O)c1ccc(-c2nc(-c3ccccc3)cs2)cc1 was read as Akt phos inh inactive, CCT chaperon mod -45*, Six1-Eya2 inh -10 and CtBP-E1A blk -6.

Source: PubChem (National Center for Advancing Translational Sciences (NCATS))
